Data reported in PubChem BioAssay AID743255 (National Center for Advancing Translational Sciences (NCATS), 2014).
Among all 390,000 compounds or so, about 910 (0.23%) were called active. Another 5% or so got no clear call; they are omitted. For the sample, actives were picked, then their nearest neighbours and some compounds at random. Unmarked numbers belong to inactive results. Calls come from the whole dose curve; as a rule, active = well fitted inhibition curve with a large enough effect; inconclusive = small, poorly fitted or top-dose-only effect; inactive = no such curve, though single readings can be large or run the other way.

Molecular target: Ubiquitin carboxyl-terminal hydrolase 1 (Homo sapiens) (UniProt O94782)
Sequence (O94782 whole entry, looked up): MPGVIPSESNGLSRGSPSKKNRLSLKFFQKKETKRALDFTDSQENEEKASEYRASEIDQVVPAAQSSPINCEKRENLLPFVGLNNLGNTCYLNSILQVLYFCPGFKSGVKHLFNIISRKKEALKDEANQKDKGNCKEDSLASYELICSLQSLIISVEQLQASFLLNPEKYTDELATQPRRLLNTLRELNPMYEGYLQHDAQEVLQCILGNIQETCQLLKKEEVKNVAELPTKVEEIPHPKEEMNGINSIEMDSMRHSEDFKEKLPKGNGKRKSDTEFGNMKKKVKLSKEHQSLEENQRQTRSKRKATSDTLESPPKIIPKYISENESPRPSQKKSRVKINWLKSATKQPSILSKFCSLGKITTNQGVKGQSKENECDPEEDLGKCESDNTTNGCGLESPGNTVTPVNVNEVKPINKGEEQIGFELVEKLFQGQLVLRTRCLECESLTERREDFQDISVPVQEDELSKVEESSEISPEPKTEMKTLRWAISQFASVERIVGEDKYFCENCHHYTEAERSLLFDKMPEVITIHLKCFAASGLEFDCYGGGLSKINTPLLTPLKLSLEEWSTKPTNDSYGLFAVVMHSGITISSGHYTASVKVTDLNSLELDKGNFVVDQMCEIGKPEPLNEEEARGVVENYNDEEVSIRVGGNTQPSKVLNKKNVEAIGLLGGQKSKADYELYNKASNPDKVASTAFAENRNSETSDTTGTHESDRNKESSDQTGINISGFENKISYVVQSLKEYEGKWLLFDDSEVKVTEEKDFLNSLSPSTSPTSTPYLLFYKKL
Experiment: Inhibitors of USP1/UAF1: Primary Screen; note: nearly all actives have a fitted effect of over 60% in size
Conditions: recombinant USP1/UAF1, Ub-Rhodamine cleavage fluorescence; series mostly up to 57.1 µM; activity change, negative = inhibition: at the top concentration
In short: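 Step one: compound is pinned into 1nM USP1/UAF1 in HEPES pH 7.8 buffer with TCEP. Step two: 15 min room-temperature incubation. Step three: Ub-Rho (150nM final) starts cleavage, tracked by fluorescence over six one-minute reads.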
% is set by controls: 0 for no effect and ±100 for the full control effect; potency is the fitted concentration of half-maximal effect.

Row | SMILES | activity change, negative = inhibition [%] | Potency
1 | O=C(CCOc1ccccc1)N(Cc1cccnc1)c1nc2ccc(Cl)cc2s1 | -18.1 | 
2 | Cc1cc2nc3c(=O)n(Cc4ccccc4)c(=O)[nH]c3nc2cc1N |  | 25.1 µM (active)
3 | O=C(CC1N=C2c3ccccc3N=C(SCc3cccc(Cl)c3)N2C1=O)NCc1ccc2c(c1)OCO2 (stereo unspecified) | -5.07 | 
4 | Cc1ccc(OC(=O)CSc2nnc(-c3cccs3)o2)cc1 | -10.2 | 
5 | COc1cccc(C(=O)NCc2ccc3c(c2)CCN3C(=O)c2ccncc2)c1 | -9.61 | 
6 | O=C(CSc1ncc(-c2ccccc2)[nH]1)Nc1ccc(F)cc1F | -5.56 | 
7 | Cc1ccc(O)c(NC(=O)c2cc(-c3ccc(F)cc3)no2)c1 | -11.8 | 
8 | O=S(=O)(NCC(c1ccco1)N1CCOCC1)c1cc(F)ccc1F (stereo unspecified) | -10 | 
9 | COc1cc(OC)c(OC)cc1/C=C/c1nc2ccccc2c(=O)n1-c1ccc(Br)c(C)c1 | -2.89 | 
10 | Cc1ccc2c(=O)c(C(=O)c3ccc(F)cc3)cn(CC(=O)NC3CCCCC3)c2n1 | 2.13 | 
11 | CCOC(=O)c1c(S(=O)(=O)N2CCCC(C(=O)NCc3ccc(F)cc3)C2)c(C)n(CC)c1C (stereo unspecified) | -24.5 | 
12 | Cc1ccc(Cn2c(CNC(=O)Cc3cccc(C)c3)nc3cccnc32)cc1 | -24 | 
13 | CCN1C(=O)c2ccccc2S(=O)c2ccc(C(=O)NCc3ccc(F)cc3)cc21 (stereo unspecified) | -6.47 | 
14 | COc1ccc(CCNC(=O)c2nn(C)c3c2CSc2ccccc2-3)cc1OC | -21.5 | 
15 | Cc1ccccc1CNC(=O)CCc1cn(Cc2ccccc2C)c2ccccc12 | -19.7 | 
16 | NC1=CC(=O)C(=O)c2cccnc21 |  | 3.55 µM (active)
17 | CCc1ccc(CNC(=O)C2CCN(c3nn4cc(-c5ccc(F)cc5)nc4s3)CC2)cc1 | -6.33 | 
18 | CN1/C(=C\C=C2\N=C(c3ccc(F)cc3)OC2=O)C(C)(C)c2ccccc21 |  | 28.2 µM (active)
19 | CCOC(=O)c1c(NC(=O)/C=C/c2ccc(OC)cc2)sc2c1CCC(C)C2 (stereo unspecified) | 31.4 | 
20 | O=C(CCl)N(Cc1cccc([N+](=O)[O-])c1)c1cccc(Cl)c1 | -2.98 | 
21 | COc1ccc([N+](=O)[O-])cc1C1NN=C(c2cccc3ccccc23)S1 (stereo unspecified) | -9.93 | 
22 | Nc1ccc2nc3c(=O)[nH]c(=S)[nH]c3nc2c1 |  | 28.2 µM (active)
23 | CCN(c1ncnc2c1cnn2-c1ccc(C)cc1)C1CCCCC1 | -6.68 | 

Row | SMILES | activity change, negative = inhibition [%] | Potency
24 | COC(=O)c1ccc(NC(=O)c2cc(S(=O)(=O)N3CCC(C)CC3)cn2C)cc1 | -7.47 | 
25 | C#CCOCCOCCOCCNc1nc(N2CCN(C(=O)C([C@@H](C)CC)n3cc(C(N)COC(=O)C(F)(F)F)nn3)CC2)nc(N2CCN(C(=O)[C@H](CCCCN)n3cc(C(N)CC(C)C)nn3)CC2)n1 (stereo partly specified) | 7.14 | 
26 | O=C(CCSCc1ccccc1F)N1CCN(c2ccc(Cl)cc2)CC1 | -7.91 | 
27 | Cc1oc2ncnc(N3CCOCC3)c2c1C(=O)NCCc1ccccc1 | -11.6 | 
28 | COc1ccc(N2CCN(C3CCCCC3NS(=O)(=O)c3ccccc3)CC2)cc1 (stereo unspecified) | -21.5 | 
29 | CCc1ccccc1OCCSc1nc(-c2cccs2)nc2cc(=O)[nH]n12 | -13.4 | 
30 | Cc1cccc(N2CCN(C(=O)CCSCc3ccccc3F)CC2)c1C | -12.4 | 
31 | CC1=C(C(=O)OCC(C)C)C(c2ccc(OCc3ccccc3)cc2)N2C(=O)CCSC2=N1 (stereo unspecified) | -2.16 | 
32 | CCN1CCC(N(Cc2ccc(F)cc2)C(=O)Nc2cc(C)ccc2C)CC1 | -12.8 | 
33 | CCCN(CCC)c1nc2c(C)cccn2c(=O)c1/C=C1/SC(=S)N(Cc2ccco2)C1=O | 123 | 
34 | COc1ccc(NC(=O)c2cc3cc(C)ccc3n2C)cc1 | -6.32 | 
35 | COc1ccc(NC(=O)C2CCN(c3ccc(Sc4ccc(C)cc4)nn3)CC2)c(OC)c1 | -27.1 | 
36 | CCSc1nnc(NC(=O)c2cc(=O)c3cc(C)c(C)cc3o2)s1 | 3.51 | 
37 | COc1ccc(S(=O)(=O)/N=C2\C=C(NS(=O)(=O)c3ccccc3)C(=O)c3ccccc32)cc1 |  | 15.8 µM (active)
38 | CCCN(CCC)C(=O)Cn1c(=O)n(-c2ccc(Cl)cc2)c(=O)c2c3c(sc21)CCCCC3 | -14.7 | 
39 | O=S(=O)(NCC(c1ccccc1)N1CCc2ccccc21)c1ccccc1 (stereo unspecified) | -27.1 | 
40 | O=C(CN1CCN(Cc2ccc(Cl)cc2)C1=O)NCc1ccc(F)cc1 | -1.87 | 
41 | COc1ccc(N2CCN(C(=O)CSCc3nc(-c4ccccc4Cl)oc3C)CC2)cc1 | -26.2 | 
42 | CCc1nc(-c2cc(S(=O)(=O)N3CCN(c4ccc(OC)cc4)CC3)ccc2OC)no1 | -17.7 | 
43 | CCOC(=O)C1CCCN(C(=O)c2ccc3c(c2)sc2nc(-c4ccc(CC)cc4)cn23)C1 (stereo unspecified) | -7.16 | 
44 | COc1ccc(C(=O)c2oc3ccccc3c2NC(=O)COc2cccc(C)c2)cc1 | 6.34 | 
45 | CCC(=O)Nc1c(C(=O)N2CCN(c3ccc(F)cc3)CC2)oc2ccccc12 | -18.1 | 
46 | Oc1c(C=Nc2cccc3nsnc23)ccc2ccccc12 |  | 25.1 µM (active)
